From PubChem BioAssay (EPA / NIEHS)
Results filed as inconclusive are left out. Active and inactive are the calls of the source. How the source made its calls, unless noted: active means hit-call score of the fitted dose curve at least 0.9, where 1 is the maximum; inconclusive means response in the unintended direction; inactive means score below 0.9.

Legend:
[1] = biological target: Cellular tumor antigen p53 (Homo sapiens) (UniProt P04637); experiment: TOX21_p53_BLA_p2_ratio: Tox21 HCT-116 p53 Agonism Beta-lactamase Assay, Ratio, Phase 2 (AID 2283592)
Method in brief: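 First, HCT116 reporter cells settle for 5 h at 37C. Next, DMSO compound solutions are pinned in (217-fold dilution) and left 16 h. Finally, CCF4-AM substrate is loaded 2 h at room temperature and the 460/530 nm ratio read.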

[2] = TOX21_p53_BLA_p3_viability: Viability Assessment in the Tox21 HCT-116 p53 Agonism Beta-lactamase Assay, Phase 3 (AID 2283593);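 further: cells exposed to compound for 16 h before reading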
Method in brief: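 Cellular ATP was quantified by CellTiter-Glo luminescence, read after 30 min at room temperature. Beforehand, HCT116 cells (4000/well) received compound 5 h post-seeding, 217-fold diluted from DMSO, then incubated 16 h at 37C.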

[3] = biological target: Cellular tumor antigen p53 (Homo sapiens) (UniProt P04637); experiment: TOX21_p53_BLA_p3_ratio: Tox21 HCT-116 p53 Agonism Beta-lactamase Assay, Ratio, Phase 3 (AID 2283596)
Method in brief: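 Cells were seeded at 4000/well, rested 5 h at 37C, then dosed with DMSO compound solutions (217-fold dilution) for 16 h. CCF4-AM substrate was loaded for 2 h at room temperature, and the 460/530 nm emission ratio was fitted for gain of signal versus DMSO.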

[4] = TOX21_p53_BLA_p4_viability: Viability Assessment in the Tox21 HCT-116 p53 Agonism Beta-lactamase Assay, Phase 4 (AID 2283597);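 further: hits lower the luminescence signal meaning cytotoxicity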
Method in brief: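 4000 HCT116 cells per well; 5 h attachment; compounds from DMSO, 217-fold dilution; 16 h at 37C. Then CCF4-AM, 2 h RT, followed by CellTiter-Glo, 30 min RT, luminescence. Decrease = cytotoxicity.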

[5] = biological target: Cellular tumor antigen p53 (Homo sapiens) (UniProt P04637); experiment: TOX21_p53_BLA_p5_ratio: Tox21 HCT-116 p53 Agonism Beta-lactamase Assay, Ratio, Phase 5 (AID 2283599)
Method in brief: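 Beta-lactamase reporter ratio (blue 460 nm over green 530 nm, 405 nm excitation) after 2 h CCF4-AM loading, in HCT-116 cells exposed 16 h at 37 C to compounds pinned at 217-fold dilution. Increases relative to DMSO baseline scored.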

[6] = biological target: Cellular tumor antigen p53 (Homo sapiens) (UniProt P04637); experiment: TOX21_p53_BLA_p4_ratio: Tox21 HCT-116 p53 Agonism Beta-lactamase Assay, Ratio, Phase 4 (AID 2283601)
Method in brief: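 Signal is the blue/green (460nm/530nm) ratio of cleaved versus uncleaved CCF4-AM substrate, read after 2 h substrate loading. Cells were HCT116 carrying the p53-responsive beta-lactamase reporter, dosed 16 h at 37C, 5% CO2; CellTiter-Glo measured in parallel.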

[7] = TOX21_p53_BLA_p5_viability: Viability Assessment in the Tox21 HCT-116 p53 Agonism Beta-lactamase Assay, Phase 5 (AID 2283600)
Method in brief: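 Decreased CellTiter-Glo luminescence denotes lost viability. Exposure: 16 h at 37C, 5% CO2, with compounds from DMSO stocks diluted 217-fold in wells of 4000 cells.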

[8] = CCTE_Harrill_HTTr_Viability_MCF7: CCTE's 6-hour Cell Viability Assessment for the High-Throughput Transcriptomics (HTTr) Platform, in MCF-7 cells cultured in DMEM + 10% fetal bovine serum, Harrill Lab (AID 2284010; active means hit-call score of the fitted dose curve at least 0.9, where 1 is the maximum; inactive means score below 0.9)
Method in brief: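 Read-out is propidium iodide gain of signal by high-content imaging, reflecting membrane integrity loss. Measurements are taken 6 h after dosing, eight concentrations per chemical, with DMSO serving as baseline for bidirectional curve fitting.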

[9] = CCTE_Harrill_HTTr_Apoptosis_MCF7: CCTE's 6-hour Apoptosis Assessment for the High-Throughput Transcriptomics (HTTr) Platform, in MCF-7 cells cultured in DMEM + 10% fetal bovine serum, Harrill Lab (AID 2284011; active means hit-call score of the fitted dose curve at least 0.9, where 1 is the maximum; inactive means score below 0.9)
Method in brief: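 MCF-7 cells in DMEM + 10% FBS exposed 6 h to chemicals over an eight-point dilution series. Caspase-3/7 activation imaged by high-content CellEvent Green staining; fitted bidirectionally versus DMSO.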

[10] = CCTE_Harrill_HTTr_CellCount_MCF7: CCTE's Cell Proliferation Assessment for the High-Throughput Transcriptomics (HTTr) Platform, Harrill Lab (AID 2284012);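 further: cells exposed to compound for six hours; intended direction is loss of nuclei count meaning fewer cells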
Method in brief: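 Cell count served as viability reporter: loss of Hoechst-stained nuclei, counted by high content imaging, marks decreased growth or survival. Exposure was 6 h in MCF-7 cells across eight concentrations, with DMSO as baseline.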

Measured: AC50

Cellular tumor antigen p53 (Homo sapiens), sequence (P04637 whole entry, looked up): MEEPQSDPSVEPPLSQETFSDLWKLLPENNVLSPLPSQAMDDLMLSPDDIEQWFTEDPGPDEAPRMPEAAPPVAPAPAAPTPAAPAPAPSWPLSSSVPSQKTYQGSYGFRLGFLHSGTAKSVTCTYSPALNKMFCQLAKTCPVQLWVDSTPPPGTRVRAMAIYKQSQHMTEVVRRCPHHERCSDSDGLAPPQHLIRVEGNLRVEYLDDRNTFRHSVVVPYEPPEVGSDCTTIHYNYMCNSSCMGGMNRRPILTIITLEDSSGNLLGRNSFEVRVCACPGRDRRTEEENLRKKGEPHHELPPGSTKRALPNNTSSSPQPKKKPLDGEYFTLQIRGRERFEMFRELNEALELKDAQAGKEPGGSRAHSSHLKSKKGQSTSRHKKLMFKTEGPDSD

O=C(O)P(=O)(O)O
inactive: [1] | [2] | [3] | [4] | [5] | [6]

Nc1ccccc1O
active: [1] 41 µM | [3] 39.2 µM | [4] 75.4 µM | [5] 32.1 µM | [6] 35.2 µM
inactive: [2]

Nc1c2c(nc3ccccc13)CCCC2
inactive: all assays above

C=C(C)C(=O)OCCCC
inactive: [1] | [2] | [3] | [4] | [5] | [6]

CC(C)(C)NC[C@H](O)COc1nsnc1N1CCOCC1
inactive: all assays above
